An excerpt weighted towards active compounds, which were near 3.4% of everything screened.
KLK7 zymogen act = proKLK7 zymogen activators, primary screen, biochemical, fluorescence intensity. AID 652039, 2013. 370,000 compounds, 0.9% hits. activation, % at 7 µM. purified proKLK7, EDANS-DABCYL substrate fluorescence; 100% is mature enzyme control, 0% vehicle;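 active = activation above the mean of all tested compounds plus 3 SD, computed per campaign excluding outliers beyond control limits, cut at about 13% in these data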
ADAM10 inh = human ADAM10 inhibitors, primary screen, biochemical, QFRET, HTS | 370,000 compounds, 0.62% hits | recombinant ADAM10, EDANS/DABCYL FRET peptide cleavage, 3 h | Disintegrin and metalloproteinase domain-containing protein 10 (Homo sapiens), O14672 | inhibition, % at 7 µM;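 active = inhibition above a per-campaign cutoff equal to the mean of compounds falling between control-based bounds plus 3 SD, cut at about 20% in these data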;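 also: 0% = DMSO wells while the 100% control is not disclosed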
HGIII-sPLA2 inh = human group III sPLA2 inhibitors, primary screen, biochemical, QFRET, BODIPY PC-A2 liposome substrate | Group 3 secretory phospholipase A2 (Homo sapiens), Q9NZ20 | QFRET BODIPY PC-A2 liposome hydrolysis, fluorescence | inhibition, % at 12.2 µM | 370,000 compounds, 0.56% hits | AID 743126, 2013;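 active = inhibition above mean plus 3 SD of compounds lying within the high and low control bounds, cut at about 19% in these data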;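 also: 0% = median of test compound wells and 100% = no enzyme DMSO wells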
PLC-beta3 inh = human PLC-beta3 inhibitors, primary screen, biochemical, fluorescence; 1-phosphatidylinositol 4,5-bisphosphate phosphodiesterase beta-3 (Homo sapiens), Q01970; Purified PLC-beta3, fluorogenic substrate; inhibition, % at 12.2 µM; 370,000 compounds, 0.18% hits; in the data active = inhibition above about 11%;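 also: 0% = median of compound wells on plate and 100% = full blocker control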
Target sequence (Q01970 whole entry, looked up): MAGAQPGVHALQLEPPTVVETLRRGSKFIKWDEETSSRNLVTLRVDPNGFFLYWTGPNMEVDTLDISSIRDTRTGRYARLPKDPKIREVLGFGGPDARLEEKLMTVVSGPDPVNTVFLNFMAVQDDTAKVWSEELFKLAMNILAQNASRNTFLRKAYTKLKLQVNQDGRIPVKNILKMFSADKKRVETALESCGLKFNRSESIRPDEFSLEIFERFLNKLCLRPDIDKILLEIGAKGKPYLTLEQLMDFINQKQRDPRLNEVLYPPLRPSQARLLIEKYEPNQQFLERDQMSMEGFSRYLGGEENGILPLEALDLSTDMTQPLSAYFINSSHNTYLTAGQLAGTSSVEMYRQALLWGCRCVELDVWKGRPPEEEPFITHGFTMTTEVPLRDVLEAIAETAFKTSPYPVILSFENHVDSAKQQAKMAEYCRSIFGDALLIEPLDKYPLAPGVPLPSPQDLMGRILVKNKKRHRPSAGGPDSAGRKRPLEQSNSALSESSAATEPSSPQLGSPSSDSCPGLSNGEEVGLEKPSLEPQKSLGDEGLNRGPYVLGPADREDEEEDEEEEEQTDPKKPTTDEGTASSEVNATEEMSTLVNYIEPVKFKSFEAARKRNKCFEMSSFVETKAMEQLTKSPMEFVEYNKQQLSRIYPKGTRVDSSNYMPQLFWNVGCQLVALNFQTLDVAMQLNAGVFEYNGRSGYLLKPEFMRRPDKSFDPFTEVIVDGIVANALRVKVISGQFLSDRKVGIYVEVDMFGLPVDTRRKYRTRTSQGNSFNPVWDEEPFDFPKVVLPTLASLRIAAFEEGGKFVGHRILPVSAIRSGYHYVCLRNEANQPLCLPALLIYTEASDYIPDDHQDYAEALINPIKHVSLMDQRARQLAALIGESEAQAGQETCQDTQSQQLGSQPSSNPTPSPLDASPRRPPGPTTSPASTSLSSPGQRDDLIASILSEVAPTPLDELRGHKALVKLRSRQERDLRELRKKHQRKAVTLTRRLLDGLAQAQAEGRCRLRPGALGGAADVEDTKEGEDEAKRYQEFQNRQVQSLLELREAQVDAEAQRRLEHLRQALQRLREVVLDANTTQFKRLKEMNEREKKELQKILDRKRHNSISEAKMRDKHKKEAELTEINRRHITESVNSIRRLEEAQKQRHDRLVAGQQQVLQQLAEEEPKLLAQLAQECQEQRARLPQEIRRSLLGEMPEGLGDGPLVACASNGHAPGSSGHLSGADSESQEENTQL
ADAM17 inh = ADAM17 inhibitors, primary screen, biochemical, QFRET. 370,000 compounds, 0.83% hits. AID 720648, 2013. recombinant ADAM17, EDANS/DABCYL FRET peptide cleavage. Disintegrin and metalloproteinase domain-containing protein 17 (Homo sapiens), P78536. inhibition, % at 6.95 µM;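 active = inhibition above the mean of compounds lying between control limits plus 3 SD, set per campaign, cut at about 8.5% in these data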;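 also: 0% = DMSO-only wells as the low control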
PLC-gamma1 inh = PLC-gamma1 enzyme inhibitors, primary screen, biochemical, fluorescence, purified enzyme; 1-phosphatidylinositol 4,5-bisphosphate phosphodiesterase gamma-1 (Homo sapiens), P19174; fluorogenic substrate; inhibition, % at 12.2 µM; 370,000 compounds, 0.84% hits; in the data active = inhibition above about 9.5%
hGIII sPLA2 conf = human group III sPLA2 inhibitors, confirmation, biochemical, QFRET, triplicate. shares compounds with HGIII-sPLA2 inh. 2,000 compounds, 34% hits. recombinant hGIII-sPLA2, BODIPY PC-A2 QFRET fluorescence. inhibition, % at 12.2 µM;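 active = mean inhibition across triplicates above the hit cutoff set in the earlier primary screen, cut at about 19% in these data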;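 also: 0% = enzyme with DMSO and 100% = DMSO wells lacking enzyme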
535nm interf = 535nm fluorescence optical interference, confirmation, artefact control for HGIII-sPLA2 inhibitor project, biochemical, QFRET. shares compounds with HGIII-sPLA2 inh. BODIPY FL product fluorescence interference. inhibition, % at 12.2 µM. 2,000 compounds, 8.5% hits. AID 743282, 2014;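 active = average inhibition above the solvent-only control mean plus 3 SD, cut at about 6% in these data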;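 also: 0% = DMSO with substrate plus product and 100% = DMSO with substrate alone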
* = called active by the depositor; i = inactive; nt = not tested or not shown; ! = a repeat was not active.

SMILES | KLK7 zymogen act | ADAM10 inh | HGIII-sPLA2 inh | PLC-beta3 inh | ADAM17 inh | PLC-gamma1 inh | hGIII sPLA2 conf | 535nm interf
CCOC(=O)C1=C(C)N(C)C(=S)NC1c1ccccc1Cl (centres undefined) | -0.5 | 2.5 | 21.2* | -21.3 | 1.8 | 1.8 | 19.0 | -4.7
Cc1ccc(C)c(NC(=O)CN(C)C(=O)Cc2ccc(Cl)cc2Cl)c1 | -0.2 | -1.9 | -6.6 | -6.1 | 0.5 | -2.6 | nt | nt
COc1ccc2c(c1)OC[C@H]1[C@H]2N2C(=O)c3cc(F)ccc3NC(=O)[C@@]2(C)[C@H]1c1ccccc1 | -0.8 | -22.6 | 34.6* | -11.8 | -7.5 | -6.4 | 7.0 | -4.4
Cc1cccc(Oc2cc(N)cc([N+](=O)[O-])c2)c1 | -0.2 | 19.7 | 20.2* | -1.3 | 4.6 | 2.3 | 15.8 | -1.6
O=C1OCCN1C(=O)[C@H]1[C@H](c2ccc(Cl)cc2)C(c2ccccc2)=NN1c1ccccc1 | -212.2 | -261.9 | -15.5 | i | -69.4 | -376.5 | nt | nt
CC(C)c1ccc2c(c1)CC[C@H]1[C@](C)(CN)CCC[C@]21C | 0.5 | -8.3 | 21.3*! | 2.8 | -8.0 | 4.1 | 21.0* | -27.8
O=C(NCC(c1ccccc1)c1ccccc1)[C@H](Cc1c[nH]c2ccccc12)NC1(C(=O)NC2CCCCC2)CCCC1 | nt | 1.8 | 3.4 | -2.4 | -3.1 | 2.9 | nt | nt
COc1ccc(NC(=O)c2oc3ccccc3c2NC(=O)C2CC2)cc1 | 0.4 | -5.7 | 4.0 | -4.9 | -2.7 | 0.2 | nt | nt
COc1cccc(NC(=S)NN=C2CCCCCC2)c1 | -0.8 | 2.3 | 12.7 | -9.1 | -5.9 | -3.7 | nt | nt
O=Cc1c(Sc2ccccc2)nc2ccccn2c1=O | 0.2 | 4.5 | -2.0 | -0.8 | -0.6 | 0.8 | nt | nt
CCCCOc1ccc(C2(C)NC(=O)NC2=O)cc1 (centres undefined) | 0.2 | -1.7 | -0.2 | -5.1 | -3.3 | 0.1 | nt | nt
NC(=S)NNC(=O)C12CC3CC(CC(C3)C1)C2 | -0.1 | -3.5 | 21.4* | 0.2 | -6.7 | 3.3 | 8.5 | -0.2
Cc1cccnc1NC(=O)C1CCCN1S(=O)(=O)c1ccc(Cl)cc1 (centres undefined) | -0.1 | 1.6 | 1.1 | -5.0 | -2.0 | 1.9 | nt | nt
CN1CCN(Cc2c(O)ccc3cc(Br)ccc23)CC1 | -0.6 | -5.8 | -31.6 | -2.9 | -4.5 | -1.2 | nt | nt
Cc1ccc(S(=O)(=O)N2CCCC(N3CCOCC3)C2)cc1Cl (centres undefined) | 0.5 | -8.4 | 19.4* | -1.4 | -3.7 | 5.8 | -2.2 | -9.5
Cc1ccc(C)c(-n2c(-c3ccco3)n[nH]c2=S)c1 | -0.4 | -10.2 | 20.8* | -1.4 | -12.5 | -1.5 | 20.7* | 3.3
COc1cccc(OC)c1C(=O)Nc1ccc2c(c1)CCCN2S(=O)(=O)c1ccc(C)cc1 | 0.5 | 14.4 | 5.0 | -4.8 | 1.8 | -3.3 | nt | nt
NC(=O)C1CC(=O)N(c2ccc(OCc3ccc(Cl)cc3)cc2)C1 (centres undefined) | -0.1 | -6.1 | 19.9* | -0.6 | -0.9 | -0.9 | 12.2 | -7.9
COc1cccc(NC(=O)n2ccc3ccc(-c4ccc5ccn(C(=O)Nc6cccc(OC)c6)c5c4)cc32)c1 | -6.6 | -71.8 | 12.4 | -105.2 | -20.9 | -67.2 | nt | nt
COCC(=O)N(c1ccc(C(C)C)cc1)C1C=CS(=O)(=O)C1 (centres undefined) | 0.2 | -8.4 | 19.3* | -2.6 | -2.4 | -1.1 | -4.0 | -8.3
COc1ccc(Br)cc1/C=N/Nc1ccccn1 | -0.4 | -4.8 | -8.4 | -4.1 | -3.6 | -3.8 | nt | nt
COc1ccc(-c2cc(NC(=O)Cc3c(C)[nH]c4ccccc34)ccc2Nc2cccnc2)cc1F | -2.1 | 3.0 | -24.8 | 0.2 | 0.2 | 0.7 | nt | nt
S=C(NC1CCCC1)NC1CC1 | -0.1 | -2.3 | 20.7* | 1.0 | -0.5 | 2.7 | 2.9 | -4.6
COCCCNCCCCSc1ccc(Cl)cc1 | 0.5 | -8.7 | 21.6* | -0.7 | 4.3 | 8.3 | -7.9 | -26.7
CCCCOCC1CN(CCCC)S(=O)(=O)c2c(cccc2Sc2ccc(SC)cc2)O1 (centres undefined) | 0.4 | 4.1 | -4.1 | 4.1 | 3.3 | 6.5 | nt | nt
SMILES | KLK7 zymogen act | ADAM10 inh | HGIII-sPLA2 inh | PLC-beta3 inh | ADAM17 inh | PLC-gamma1 inh | hGIII sPLA2 conf | 535nm interf
CCCCC(=O)Nc1ccc(NC(=S)NC(=O)c2ccco2)cc1OC | -1.0 | 2.0 | 30.8* | -7.1 | -1.6 | 4.7 | 17.6 | -9.4
C=CCn1c(O)c(N=NC(=S)Nc2ccccc2F)c2ccccc21 | -0.1 | 12.7 | 20.3* | 3.3 | 6.3 | 4.8 | 32.4* | 12.6*
CCC(C)NC(=S)N(CCc1ccccc1)Cc1cc2cc(OC)c(OC)cc2[nH]c1=O (centres undefined) | -4.1 | -83.2 | 20.5* | -14.1 | -18.5 | -5.3 | 20.3* | -16.4
COc1cc2c(cc1OC)C(c1ccc(SC)cc1)CC(=O)N2 (centres undefined) | -0.8 | -0.1 | 4.8 | -6.0 | -6.1 | -0.9 | nt | nt
Cn1c(-c2cc(Br)ccc2O)n[nH]c1=S | 0.5 | -15.6 | 4.0 | -10.6 | -8.3 | -8.8 | nt | nt
S=c1[nH]nc(-c2ccco2)n1-c1cccc2ccccc12 | -0.8 | 11.5 | 21.4* | 7.8 | 5.0 | 7.6 | 24.5* | 3.2
O=C(Nc1ccccc1N1CCCCC1)c1ccc(F)c(S(=O)(=O)N2CCOCC2)c1 | 0.3 | 3.9 | -0.8 | -0.9 | 3.6 | 2.3 | nt | nt
CCOc1ccccc1NC(=O)CCCN1C(=S)NC(C)(C)CC1C (centres undefined) | 0.0 | -6.0 | 21.5* | -4.3 | -4.7 | 1.7 | 19.9* | -9.3
O=C1CN(c2nc(-c3ccccc3)c3cc(Cl)ccc3n2)c2ccccc2N1 | -0.5 | -1.4 | 20.6* | -5.1 | -3.3 | -1.2 | -8.3 | -2.9
C/C(CC(=O)Nc1ccc(Cl)c(Cl)c1)=N\NC(=O)C(=O)N1CCCCC1 | -0.3 | 3.4 | -20.2 | -0.6 | 3.9 | 6.2 | nt | nt
COCCCNC(=O)CN(Cc1ccc(Cl)cc1)S(C)(=O)=O | 0.4 | 0.0 | 20.6* | 2.7 | -4.7 | 2.2 | 5.6 | -6.8
CC(C)c1ccc(NC(=O)Nc2nc(C(N)COCc3ccccc3)cs2)cc1 (centres undefined) | 0.3 | -8.2 | 21.7* | 8.7 | 2.8 | 1.2 | 7.9 | -3.3
